# Results taken from PubChem BioAssay.
# Calls of active or inactive are those of the source.
# Assays:
# [1] = test system: PRMT1 (protein arginine N-methyltransferase 1); test: small molecules binding arginine methyltransferase PRMT1 – biochemical, small-molecule microarray, 635 nm fluorescence, primary screen (AID 1088); details: higher = more signal;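 also: binding of Prmt1 protein to compounds spotted on small-molecule microarray slides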
# [2] = growth effects on S. cerevisiae YJM789 – YJM789 clinical isolate, OD600, 24 h, basal, primary screen (AID 1089); details: higher = more signal, called active from +8 up or from −8 down;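 also: growth of clinical yeast isolate S. cerevisiae YJM 789 seeded 1000 cells per well; test concentration not given here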
# [3] = S. pombe growth modifiers, basal conditions – strain 972, OD600, 24 h, no modulator, primary screen (AID 1090);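 also: basal condition with compound alone and no growth modifier present; test concentration not given here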; details: S. pombe 972 growth, higher = more signal, called active from +8 up or from −8 down
# [4] = budding yeast growth modifiers under rapamycin – strain BY4716, OD600, 96 h, primary screen (AID 1091); also: test concentration not given here; details: S. cerevisiae BY4716 + rapamycin, higher = more signal, called active from +8 up or from −8 down
# [5] = biological target: Torsin-1A-interacting protein 2 (Homo sapiens) (UniProt Q8NFQ8); test: small molecules binding lysate-expressed LULL1 – cell lysate, human LULL1 lysate, 635/667 nm fluorescence, primary screen (AID 1092); details: small-molecule microarray, hLULL1 lysate binding, 635 nm fluorescence; higher = more signal;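 also: probe is lysate of COS7 cells overexpressing human LULL1; score merges per-feature 667 nm fluorescence with signal-to-noise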
# Sequence of Torsin-1A-interacting protein 2 (Homo sapiens) (Q8NFQ8 whole entry, looked up): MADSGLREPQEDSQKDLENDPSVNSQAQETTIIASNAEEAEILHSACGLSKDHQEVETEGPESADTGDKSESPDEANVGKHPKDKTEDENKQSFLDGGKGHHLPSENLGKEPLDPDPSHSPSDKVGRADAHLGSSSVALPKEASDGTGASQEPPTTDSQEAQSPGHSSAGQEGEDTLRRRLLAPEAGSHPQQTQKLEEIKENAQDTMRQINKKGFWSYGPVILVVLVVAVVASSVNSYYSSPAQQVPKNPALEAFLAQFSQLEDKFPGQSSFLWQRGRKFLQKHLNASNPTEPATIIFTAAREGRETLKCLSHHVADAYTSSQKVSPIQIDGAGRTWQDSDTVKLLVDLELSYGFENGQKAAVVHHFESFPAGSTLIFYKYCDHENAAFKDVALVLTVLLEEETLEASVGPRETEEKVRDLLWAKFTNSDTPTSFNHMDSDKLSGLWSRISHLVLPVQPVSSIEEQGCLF
# [6] = optical density change of DRC41 E. coli – strain DRC41, OD650, 24 h, E. coli filamentation project, primary screen (AID 1093);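 also: MC1000 strain lacking acrAB efflux and sulA so SOS filamentation is blocked; test concentration not given here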; details: E. coli DRC41 growth, higher = more signal, called active from +8 up or from −8 down
# [7] = probe aLefty2 binding to arrayed compounds – biochemical, biotinylated probe, 635/667 nm fluorescence, primary screen (AID 1094); details: small-molecule microarray, higher = more signal;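 also: score merges spot fluorescence near 667 nm with spot signal-to-noise ratio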
# [8] = test system: Noggin (protein binding on small-molecule microarray); test: small molecules binding Noggin protein – biochemical, 635/667 nm fluorescence, primary screen (AID 1095); details: 635 nm fluorescence, higher = more signal;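 also: score merges 667 nm feature fluorescence with signal to noise over triplicate slides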
# [9] = biological target: Neurogenic locus notch homolog protein 3 (Homo sapiens) (UniProt Q9UM47); test: small molecules binding NOTCH3 protein – biochemical, 635/667 nm fluorescence, primary screen (AID 1096); details: small-molecule microarray, 635 nm fluorescence, higher = more signal
# Sequence of Neurogenic locus notch homolog protein 3 (Homo sapiens) (Q9UM47 whole entry, looked up): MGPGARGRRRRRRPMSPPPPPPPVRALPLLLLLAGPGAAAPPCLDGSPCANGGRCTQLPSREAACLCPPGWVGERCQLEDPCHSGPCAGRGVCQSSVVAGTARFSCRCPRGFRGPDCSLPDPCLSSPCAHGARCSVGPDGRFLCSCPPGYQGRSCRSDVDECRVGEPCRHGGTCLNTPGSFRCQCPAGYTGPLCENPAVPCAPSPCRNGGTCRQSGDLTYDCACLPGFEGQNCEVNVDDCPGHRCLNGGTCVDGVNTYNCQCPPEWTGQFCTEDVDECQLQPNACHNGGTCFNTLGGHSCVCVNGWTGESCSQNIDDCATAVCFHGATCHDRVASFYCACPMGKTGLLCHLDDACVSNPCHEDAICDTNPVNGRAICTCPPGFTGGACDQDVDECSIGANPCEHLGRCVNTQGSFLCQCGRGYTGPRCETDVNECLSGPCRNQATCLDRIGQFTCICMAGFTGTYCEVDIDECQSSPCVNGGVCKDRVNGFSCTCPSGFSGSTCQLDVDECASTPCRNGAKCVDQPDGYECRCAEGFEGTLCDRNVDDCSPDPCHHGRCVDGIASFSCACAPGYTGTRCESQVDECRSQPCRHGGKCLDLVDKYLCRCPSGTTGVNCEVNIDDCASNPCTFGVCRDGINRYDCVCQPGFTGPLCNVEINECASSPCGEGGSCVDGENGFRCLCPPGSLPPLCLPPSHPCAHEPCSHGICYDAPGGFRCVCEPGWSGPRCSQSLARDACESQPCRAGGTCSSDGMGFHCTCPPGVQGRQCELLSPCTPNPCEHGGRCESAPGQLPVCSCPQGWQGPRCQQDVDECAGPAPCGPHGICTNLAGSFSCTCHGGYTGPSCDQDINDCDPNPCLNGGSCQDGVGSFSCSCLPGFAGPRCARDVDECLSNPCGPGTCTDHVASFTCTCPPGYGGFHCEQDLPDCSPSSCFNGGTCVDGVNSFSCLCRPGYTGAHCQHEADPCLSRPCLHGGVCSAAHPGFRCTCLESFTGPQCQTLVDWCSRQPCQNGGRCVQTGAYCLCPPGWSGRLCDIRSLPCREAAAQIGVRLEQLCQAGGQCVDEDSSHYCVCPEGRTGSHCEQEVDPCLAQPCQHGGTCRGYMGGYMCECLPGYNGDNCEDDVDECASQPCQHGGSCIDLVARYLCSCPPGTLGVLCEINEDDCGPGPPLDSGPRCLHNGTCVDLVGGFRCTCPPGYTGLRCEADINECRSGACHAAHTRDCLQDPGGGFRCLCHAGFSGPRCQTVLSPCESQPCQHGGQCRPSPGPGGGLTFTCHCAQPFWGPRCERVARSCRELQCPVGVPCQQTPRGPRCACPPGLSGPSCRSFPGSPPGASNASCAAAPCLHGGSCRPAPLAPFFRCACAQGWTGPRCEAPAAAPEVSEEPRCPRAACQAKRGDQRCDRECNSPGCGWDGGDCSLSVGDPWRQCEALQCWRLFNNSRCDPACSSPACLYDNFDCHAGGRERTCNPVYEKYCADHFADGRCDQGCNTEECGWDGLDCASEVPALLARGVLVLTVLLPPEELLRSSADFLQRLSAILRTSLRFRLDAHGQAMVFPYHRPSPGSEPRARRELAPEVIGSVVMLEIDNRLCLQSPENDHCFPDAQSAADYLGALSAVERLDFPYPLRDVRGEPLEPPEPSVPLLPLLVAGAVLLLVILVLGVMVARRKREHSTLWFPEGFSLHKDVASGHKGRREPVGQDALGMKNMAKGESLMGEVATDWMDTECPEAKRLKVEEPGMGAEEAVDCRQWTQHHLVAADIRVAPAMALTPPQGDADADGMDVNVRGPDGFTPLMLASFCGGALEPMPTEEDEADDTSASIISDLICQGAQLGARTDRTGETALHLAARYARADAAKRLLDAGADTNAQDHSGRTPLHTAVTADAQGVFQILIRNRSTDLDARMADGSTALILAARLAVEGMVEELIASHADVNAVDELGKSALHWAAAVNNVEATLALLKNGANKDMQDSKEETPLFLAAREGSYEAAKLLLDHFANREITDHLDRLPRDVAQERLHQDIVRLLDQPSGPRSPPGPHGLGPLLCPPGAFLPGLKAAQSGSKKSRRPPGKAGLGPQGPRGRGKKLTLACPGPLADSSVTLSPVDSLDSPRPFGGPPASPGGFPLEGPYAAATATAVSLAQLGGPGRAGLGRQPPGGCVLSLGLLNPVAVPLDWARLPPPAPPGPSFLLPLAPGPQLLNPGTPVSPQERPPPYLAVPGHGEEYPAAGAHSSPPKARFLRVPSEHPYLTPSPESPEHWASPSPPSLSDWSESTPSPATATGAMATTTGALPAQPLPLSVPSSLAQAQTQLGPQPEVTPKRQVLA
# [10] = probe aEGFR binding to arrayed compounds – biochemical, biotinylated probe, 635/667 nm fluorescence, primary screen (AID 1097); details: small-molecule microarray, higher = more signal;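 also: probe is a biotinylated anti-EGFR antibody binding compounds printed on slides; score combines fluorescence near 667 nm and signal to noise of each spot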
Structure (SMILES),composite z-score [1],z-score [2],z-score [3],z-score [4],composite z-score [5],z-score [6],composite z-score [7],composite z-score [8],composite z-score [9],composite z-score [10]
COc1cc(C(O)C2C=CC3C(=O)N(Cc4ccccc4)C(=O)C3N2n2cnnc2)cc(OC)c1OC (stereo not given),0.932,-1.3 (inactive),-0.519 (inactive),-1.22 (inactive),1.36,0.582 (inactive),0.327,-0.127,0.626,0.298
CN(C)CCCC[C@@H]1NC(=O)[C@@H]2C[C@H](C(=O)O)[C@H](c3cccc(OCCO)c3)N2C1=O,0.212,0.15 (inactive),-0.595 (inactive),-0.273 (inactive),1.31,0.802 (inactive),-0.036,-0.0355,-0.0905,-0.203
CC(C)C(CO)N1C(=O)[C@@H]2[C@H]3C(=O)OCC=C[C@H]3OC23C=CCN(C(C)(C)C)C(=O)[C@@H]13 (stereo not given in full),-0.0274,0.027 (inactive),0.0191 (inactive),0.754 (inactive),-0.963,-0.7 (inactive),-0.168,-0.122,-0.0022,-0.144
COc1ccc(CCNC(=O)[C@@]2(Cc3ccccc3I)c3ccccc3C(=O)N(Cc3ccccc3Cl)[C@H]2c2ccc(CO)cc2)cc1,1.46,-0.372 (inactive),-0.645 (inactive),-0.0387 (inactive),2.35,-1.3 (inactive),0.23,-0.383,0.0854,0.0284
COc1ccc(C(=O)Nc2cccc(CN3C(=O)[C@@]4(O[C@@H](CC(=O)N(CCO)Cc5ccccc5)[C@H]([Si](C)(C)c5ccc(OC)cc5)[C@H]4C)c4ccccc43)c2)cc1,0.931,-1.42 (inactive),-0.9 (inactive),2.85 (inactive),1.94,0.904 (inactive),-0.175,0.8,0.487,-0.201
CN1C(=O)C2C(C1=O)C1C=C(CCCO)C2C(C2CC2)N1Cc1cc2c(cc1Br)OCO2 (stereo not given),0.84,-3.43 (inactive),-1.03 (inactive),-0.932 (inactive),2.82,0.307 (inactive),0.183,0.304,0.699,0.0185
Cc1cccc([C@H]2C[C@H]3C(Br)=C[C@@H]2C(=O)[C@]32CO2)c1,-0.373,-0.749 (inactive),-20.5 (active),-1.2 (inactive),-0.831,0.779 (inactive),-0.0416,-0.329,-0.867,-0.626
O=C1C2C=CC(C(O)c3cc(C(F)(F)F)cc(C(F)(F)F)c3)N(Nc3ccccc3F)C2C(=O)N1c1ccccc1 (stereo not given),1.11,0.503 (inactive),0.854 (inactive),6.9 (inactive),3.19,-1.99 (inactive),0.0655,-0.989,1.07,0.0061
